From PubChem BioAssay (NCATS)
Unmarked numbers belong to inactive results. Results filed as inconclusive are left out. Calls of active or inactive are those of the source. Unless noted, calls follow the shape of the dose curve; as a rule, active = well fitted curve in either direction with a large enough effect (not every such curve was filed as active); inconclusive = small, poorly fitted or top-dose-only effect, or another doubt; inactive = flat fitted curve, though single readings scatter.

Legend:
[1] = target: Lysosomal acid glucosylceramidase (Homo sapiens) (UniProt P04062); experiment: Glucocerebrosidase-p2 (AID 348; in the data active = potency below about 10 µM; also: potency is read from the fitted curve at half-maximal effect); details: purified GBA, blue fluorogenic substrate, 40 min
Chain of Lysosomal acid glucosylceramidase (Homo sapiens) (P04062 whole entry, looked up): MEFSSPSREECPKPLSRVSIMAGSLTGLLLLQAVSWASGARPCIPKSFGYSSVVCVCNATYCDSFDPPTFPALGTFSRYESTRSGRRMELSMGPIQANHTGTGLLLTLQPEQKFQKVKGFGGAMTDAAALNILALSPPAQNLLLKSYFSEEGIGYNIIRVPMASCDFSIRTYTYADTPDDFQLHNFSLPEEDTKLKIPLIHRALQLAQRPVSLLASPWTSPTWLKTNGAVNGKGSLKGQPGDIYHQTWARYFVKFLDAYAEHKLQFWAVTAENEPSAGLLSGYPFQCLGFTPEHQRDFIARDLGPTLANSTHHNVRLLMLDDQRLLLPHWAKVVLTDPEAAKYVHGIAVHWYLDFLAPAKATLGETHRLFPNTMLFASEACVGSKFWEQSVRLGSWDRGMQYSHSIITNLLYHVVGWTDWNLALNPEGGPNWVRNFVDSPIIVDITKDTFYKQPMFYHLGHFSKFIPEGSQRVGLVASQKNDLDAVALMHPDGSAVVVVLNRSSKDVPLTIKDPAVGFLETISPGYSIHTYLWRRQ
Summary of the method: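 Normal human glucocerebrosidase (0.2 nM) with blue fluorogenic substrate (80 uM final) in citrate/phosphate pH 5.9 with 10mM sodium taurocholate, 0.01% tween-20; 40 min RT, NaOH/glycine stop; fluorescence Ex 365/Em 440; AC50 from a titration from 0.6 nM upwards.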

[2] = AP1 Signaling Pathway (AID 357); details: ME-180 AP-1-bla reporter, EGF-induced, beta-lactamase ratio, 5 h; at 7.69 µM (top of the series) unless noted;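 also: ME-180 reporter cells stimulated with EGF at its EC50 level; % is scaled to controls: 0 for no effect and ±100 for the full control effect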
Summary of the method: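 A ratiometric CCF4 readout (405 nm excitation; 460 and 530 nm emission) quantified AP-1-driven beta-lactamase in ME-180 cells after 5 h with compound and EC50 EGF; AC50 values were derived for activators and inhibitors.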

[3] = Stat Signaling Pathway (AID 446); details: ME-180 (cervical carcinoma) SIE beta-lactamase reporter, IL-6 stimulated, 5 h; at 7.69 µM (top of the series) unless noted;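 also: ME-180 cervical cancer cells given 40 pM IL-6 alongside compound; SIE-controlled beta-lactamase reporter measured as 460/530 nm FRET emission ratio; % is scaled to controls: 0 for no effect and ±100 for the full control effect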
Summary of the method: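 FRET read-out (405 nm excitation, 460/530 nm emission) of a beta-lactamase reporter under a STAT-inducible element in ME-180 cervical carcinoma cells. Cells with compound receive 40 pM IL-6 for 5 h. Values are normalised to AC90 stimulation and AC90 JAK-inhibitor controls.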

[4] = target: Glucocorticoid receptor (Homo sapiens) (UniProt P04150); experiment: GR-GFP Redistribution (AID 450;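 active = compounds whose dose series gives a full or clear partial fitted curve of increased nuclear translocation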; also: potency is read from the fitted curve at half-maximal effect); details: U2OS GR-GFP nuclear translocation, laser cytometry, 2 h
Chain of Glucocorticoid receptor (Homo sapiens) (P04150 whole entry, looked up, the tested form may be a part): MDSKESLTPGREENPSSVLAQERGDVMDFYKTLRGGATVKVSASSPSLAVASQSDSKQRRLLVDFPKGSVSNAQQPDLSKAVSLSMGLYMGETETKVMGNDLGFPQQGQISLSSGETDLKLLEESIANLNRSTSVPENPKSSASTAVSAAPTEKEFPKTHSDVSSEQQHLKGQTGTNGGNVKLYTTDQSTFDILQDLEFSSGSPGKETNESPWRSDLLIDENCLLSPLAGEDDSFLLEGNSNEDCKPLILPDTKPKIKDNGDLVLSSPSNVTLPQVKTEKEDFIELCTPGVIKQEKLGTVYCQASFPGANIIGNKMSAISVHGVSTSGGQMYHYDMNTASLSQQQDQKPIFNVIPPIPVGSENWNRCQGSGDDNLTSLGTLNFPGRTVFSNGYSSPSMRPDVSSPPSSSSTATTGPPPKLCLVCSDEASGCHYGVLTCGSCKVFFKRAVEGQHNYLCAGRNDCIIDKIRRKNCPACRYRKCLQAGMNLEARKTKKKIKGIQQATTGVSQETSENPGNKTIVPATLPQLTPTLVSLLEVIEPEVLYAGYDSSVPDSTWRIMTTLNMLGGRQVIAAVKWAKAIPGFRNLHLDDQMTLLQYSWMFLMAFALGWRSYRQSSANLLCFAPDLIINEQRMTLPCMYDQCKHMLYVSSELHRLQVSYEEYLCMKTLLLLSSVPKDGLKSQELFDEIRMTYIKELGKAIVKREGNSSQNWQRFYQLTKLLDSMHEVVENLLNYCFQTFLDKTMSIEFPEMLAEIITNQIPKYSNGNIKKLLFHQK

[5] = target: Glucocorticoid receptor (Homo sapiens) (UniProt P04150); experiment: GR-EFC Redistribution (AID 451; calls by dose curve; also: potency is read from the fitted curve at half-maximal effect); details: CHO-K1 GR-EFC translocation, beta-gal luminescence, 2 h
Summary of the method: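 Translocation of GR-ED fusion to nuclear EA restores b-gal, read by luminescence after 1 h room-temperature detection. Engineered CHO-K1 biosensor cells, 1,000/well, exposed 2 h at 37 C to titrations up to 46 uM final.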

[6] = target: Mitogen-activated protein kinase 10 (Mus musculus) (UniProt Q61831); experiment: JNK3 AlphaScreen Assay (AID 530); details: JNK3 lysate, c-Jun phosphorylation; series mostly up to 11.4 µM;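 also: kinase came from lysate of stimulated human HepG2 cells; signal reports phosphorylation of biotinylated GST-cJun 1-79 at Ser73 with 10 µM ATP; % is scaled to controls: 0 for no effect and ±100 for the full control effect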
Summary of the method: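 Kinase buffer: 20 mM Tris-HCl pH 7.6, 10 mM MgCl2, 1 mM DTT, 0.1 mM Na3VO4, 0.01% Tween-20; ATP 10 uM. Substrate biotin-GST-cJun(1-79), enzyme from activated HepG2 lysates. Detection by Ser73 phospho-antibody AlphaScreen.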

[7] = target: 3',5'-cyclic-AMP phosphodiesterase 4B (Homo sapiens) (UniProt Q07343); experiment: qHTS Assay for Inhibitors of PDE-IV (AID 607; active = well fitted activation curve with a large enough effect in the main read-out, with a control signal flat, not every such curve was filed as active; also: % of control where 0% means no effect); details: HEK293 ACTOne CNG channel cells, membrane potential fluorescence; series mostly up to 22.9 µM
Chain of 3',5'-cyclic-AMP phosphodiesterase 4B (Homo sapiens) (Q07343 whole entry, looked up): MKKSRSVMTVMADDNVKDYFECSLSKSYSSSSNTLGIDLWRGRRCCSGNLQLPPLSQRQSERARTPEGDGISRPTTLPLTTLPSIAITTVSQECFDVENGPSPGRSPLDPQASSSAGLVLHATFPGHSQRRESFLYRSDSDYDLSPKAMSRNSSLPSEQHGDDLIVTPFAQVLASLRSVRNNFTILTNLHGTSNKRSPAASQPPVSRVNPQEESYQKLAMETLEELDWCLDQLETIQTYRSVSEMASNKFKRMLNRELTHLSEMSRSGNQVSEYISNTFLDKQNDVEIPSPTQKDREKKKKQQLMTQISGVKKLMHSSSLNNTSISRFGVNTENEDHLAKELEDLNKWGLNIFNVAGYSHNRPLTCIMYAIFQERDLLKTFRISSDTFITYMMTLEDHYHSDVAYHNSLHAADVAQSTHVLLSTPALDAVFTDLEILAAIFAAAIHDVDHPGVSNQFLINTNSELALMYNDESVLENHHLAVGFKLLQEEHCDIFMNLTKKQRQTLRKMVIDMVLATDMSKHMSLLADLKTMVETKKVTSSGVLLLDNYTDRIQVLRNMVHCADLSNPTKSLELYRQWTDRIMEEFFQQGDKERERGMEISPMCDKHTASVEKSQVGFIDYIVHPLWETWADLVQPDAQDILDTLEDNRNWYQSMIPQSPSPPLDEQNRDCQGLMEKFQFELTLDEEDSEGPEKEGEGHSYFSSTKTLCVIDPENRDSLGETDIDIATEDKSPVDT
Summary of the method: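 Cell-based read-out of cAMP via a modified cyclic nucleotide-gated channel and membrane potential dye (535/590 nm) in HEK293 cells expressing PDE4 endogenously. Compounds tested up to 22.9 uM final; 100 uM RO 20-1724 reference.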

[8] = target: Cytochrome P450 3A4 (Homo sapiens) (UniProt P08684); experiment: qHTS Assay for Activators of Cytochrome P450 3A4 (AID 885; active = well fitted curve in the direction sought with a large enough effect; an effect the other way counts as inactive or inconclusive; also: nearly all actives have a fitted effect of over 65% in size); details: recombinant CYP3A4, Luciferin-PPXE luminescence, 60 min; series mostly up to 11.4 µM
Chain of Cytochrome P450 3A4 (Homo sapiens) (P08684 whole entry, looked up): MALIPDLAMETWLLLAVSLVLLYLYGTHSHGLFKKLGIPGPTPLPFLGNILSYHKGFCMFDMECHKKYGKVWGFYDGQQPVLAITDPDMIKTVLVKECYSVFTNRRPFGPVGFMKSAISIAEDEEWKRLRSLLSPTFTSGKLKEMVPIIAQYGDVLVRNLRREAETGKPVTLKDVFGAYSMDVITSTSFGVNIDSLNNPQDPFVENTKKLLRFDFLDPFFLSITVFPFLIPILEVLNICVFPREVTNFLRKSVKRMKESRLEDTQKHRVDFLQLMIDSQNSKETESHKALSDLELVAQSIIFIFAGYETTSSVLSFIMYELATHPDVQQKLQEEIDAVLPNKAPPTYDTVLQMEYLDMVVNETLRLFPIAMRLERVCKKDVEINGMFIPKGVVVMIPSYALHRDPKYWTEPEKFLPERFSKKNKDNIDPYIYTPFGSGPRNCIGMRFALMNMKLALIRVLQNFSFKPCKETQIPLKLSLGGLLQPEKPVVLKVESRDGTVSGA
Summary of the method: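 Luminescent readout of luciferin formed from 25 uM Luciferin-PPXE (KM level) by 20 nM CYP3A4 in 200 mM KPO4, with 60 min NADPH-driven reaction at room temperature after 10 min compound exposure. Ketoconazole (57 uM) defined 100% inhibition.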

[9] = target: Cytochrome P450 2C19 (Homo sapiens) (UniProt P33261); experiment: qHTS Assay for Inhibitors and Substrates of Cytochrome P450 2C19 (AID 899; active = well fitted curve in the direction sought with a large enough effect; an effect the other way counts as inactive or inconclusive; also: potency is read from the fitted curve at half-maximal effect; nearly all actives have a fitted effect of over 60% in size); details: recombinant CYP2C19, luciferin-H EGE luminescence; series mostly up to 11.4 µM
Chain of Cytochrome P450 2C19 (Homo sapiens) (P33261 whole entry, looked up): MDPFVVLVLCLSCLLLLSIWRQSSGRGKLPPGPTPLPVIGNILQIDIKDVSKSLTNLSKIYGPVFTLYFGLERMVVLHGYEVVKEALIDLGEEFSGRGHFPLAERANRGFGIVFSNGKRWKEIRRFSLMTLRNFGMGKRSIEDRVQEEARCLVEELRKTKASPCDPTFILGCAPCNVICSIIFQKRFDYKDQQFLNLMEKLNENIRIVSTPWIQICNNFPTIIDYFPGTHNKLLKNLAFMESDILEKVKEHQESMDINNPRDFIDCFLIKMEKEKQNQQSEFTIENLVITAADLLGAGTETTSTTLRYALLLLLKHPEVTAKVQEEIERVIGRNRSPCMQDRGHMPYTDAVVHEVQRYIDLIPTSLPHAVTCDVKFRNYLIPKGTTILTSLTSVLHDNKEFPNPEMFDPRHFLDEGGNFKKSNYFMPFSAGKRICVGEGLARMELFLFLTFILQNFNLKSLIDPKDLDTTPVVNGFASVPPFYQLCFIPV
Summary of the method: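 Reactions contain 5nM enzyme, 10uM Luciferin-H EGE (KM) and 50mM KPO4; compound preincubates 10 min at 37C, NADPH regeneration starts turnover for 60 min. Luminescence after detection reagent gives activity.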

[10] = target: Cytochrome P450 2D6 (Homo sapiens) (UniProt P10635); experiment: qHTS Assay for Inhibitors and Substrates of Cytochrome P450 2D6 (AID 891; active = well fitted curve in the direction sought with a large enough effect; an effect the other way counts as inactive or inconclusive; also: potency is read from the fitted curve at half-maximal effect; nearly all actives have a fitted effect of over 60% in size); details: recombinant CYP2D6, luciferin-ME EGE luminescence; series mostly up to 11.4 µM
Chain of Cytochrome P450 2D6 (Homo sapiens) (P10635 whole entry, looked up): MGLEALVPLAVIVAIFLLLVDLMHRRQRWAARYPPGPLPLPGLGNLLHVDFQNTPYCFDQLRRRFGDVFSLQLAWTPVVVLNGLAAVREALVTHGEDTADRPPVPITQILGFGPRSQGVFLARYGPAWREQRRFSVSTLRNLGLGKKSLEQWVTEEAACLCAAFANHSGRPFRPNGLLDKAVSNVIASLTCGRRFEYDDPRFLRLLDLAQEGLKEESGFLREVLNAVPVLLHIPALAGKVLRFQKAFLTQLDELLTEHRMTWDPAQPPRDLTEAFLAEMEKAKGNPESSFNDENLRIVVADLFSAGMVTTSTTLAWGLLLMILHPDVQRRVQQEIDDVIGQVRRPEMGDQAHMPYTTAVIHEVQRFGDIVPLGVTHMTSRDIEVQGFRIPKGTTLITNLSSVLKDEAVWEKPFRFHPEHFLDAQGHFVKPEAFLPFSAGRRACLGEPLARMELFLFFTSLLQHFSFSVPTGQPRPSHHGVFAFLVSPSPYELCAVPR
Summary of the method: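 Luminescent read-out of luciferin formed by 5 nM human CYP2D6 demethylating 30 uM Luciferin-ME EGE (Km level) over 60 min at room temperature after NADPH regeneration addition. Data normalized to full inhibition by 1.43 uM quinidine.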

| Compound | Potency [1] [µM] | activity change, negative = inhibition [2] [%] | activity, negative = inhibition [3] [%] | Potency [4] [µM] | Potency [5] [µM] | Potency [6] | Potency [7] | Potency [8] | Potency [9] | Potency [10] |
| --- | --- | --- | --- | --- | --- | --- | --- | --- | --- | --- |
| COc1ccc(C(=O)N/N=C2/C(=O)c3c(C)cc(C)cc3CC2(C)C)cc1 | > 11.4 | -13.7 | 6.46 | > 46 | > 9.22 | inactive | inactive | inactive | 3.98 µM (active) |  |
| C[N@@+]1(Cc2ccc(Cl)c(Cl)c2)CCC[C@@H]1c1ccc[n+](Cc2ccc(Cl)c(Cl)c2)c1 | > 11.4 | -3.2 | -0.293 | > 46 | > 9.22 | inactive | inactive |  |  | 3.16 µM (active) |
| c1cncc(CSc2ncnc3nc[nH]c23)c1 | > 11.4 | -2.25 | 8.79 | > 46 | > 9.22 | inactive | inactive |  |  |  |
| O=C1C[C@H]2OCC=C3CN4CC[C@@]5(C(=O)O)[C@H](N1)[C@H]2[C@H]3C[C@H]45 | > 11.4 | 1.86 | -5.3 | > 46 | > 9.22 | inactive | inactive |  |  |  |
